# Experimental data from PubChem BioAssay (Tox21).
# Calls of active or inactive are those of the source. Calls come from the whole dose curve; as a rule, active = well fitted curve in the direction sought with a large enough effect in the repeat runs; inconclusive = weak or mixed curves; inactive = flat fitted curve, though single readings scatter.
# Assay: qHTS assay to test for compound auto fluorescence at 590 nm (red) in HepG2 cells (AID 720674)
# Conditions: HepG2 autofluorescence, red 540/590 nm, 1 h; series mostly up to 91.3 µM
# Description: U.S. Tox21 Program National Center for Advancing Translational Sciences [NCATS] NIH Chemical Genomics Center [NCGC] U.S. Environmental Protection Agency [EPA] National Institutes of Environmental Health Sciences [NIEHS] National Toxicology Program [NTP] U.S. Food and Drug Administration [FDA] Tox21 Assay Overview: Compound auto fluorescence often interferes with screening of the compound library against various biological targets and signaling pathways. Some of these compounds may have fluorophoric properties. Such properties may interfere with the assay outputs resulting in false positives and/or negatives. To decrease such complications and ensure the compound activities are relevant in terms of biological response, the Tox21 10K compound library was screened for auto fluorescence. From the fluorophores used as reporter signals in our screening assays, the auto fluorescence equivalencies of compounds against three fluorophores have been evaluated: Triamterene, Fluorescein and Rose Bengal sodium for blue, green and red fluorescence, respectively. The fluorescence intensities were measured using Excitation/Emission wavelengths at 405/460nm, 485/535nm and 540/590nm for blue, green and red labels, respectively. This assay includes the red fluorescence data.
# Tox21 Assay Protocol Summary: 2,000 HepG2 cells in 5 uL of culture medium (MEM containing 10% FBS) per well were dispensed into black wall/clear bottom 1536-well plates using a Multidrop Combi Dispenser (ThermoFisher Scientific, Waltham, MA). The assay plates were incubated overnight at 37 C to allow cell attachment to the well bottom, followed by the transfer of 23 nL compound or DMSO vehicle by a pintool work station (Kalypsys , San Diego, CA). After the assay plates were incubated for 1 hr at 37 C and 5% CO2, fluorescence intensities in the assay plates were measured by an Envision (PerkinElmer, Shelton, CT) plate reader using three labels for measuring blue, green and red fluorescence at […] 460, 535 and 590 nm respectively.
# % is set by controls: 0 for no effect and ±100 for the full control effect.
SMILES,outcome,"fluorescence, relative to Rose Bengal"
Oc1cccc(O)c1O,inactive,
OC(CCN1CCCC1)(c1ccccc1)C1CCCCC1 (stereo not given),,0.15% [at 18.6 µM] (inactive)
CCCCCCC(C)(C)C(=O)O,inactive,
C/C=C(/C(=C/C)c1ccc(O)cc1)c1ccc(O)cc1,,0.479% [at 18.6 µM] (inactive)
Oc1cccc(Nc2ccccc2)c1,inactive,
Clc1cc(Cl)nc(Cl)n1,inactive,
C[C@]12CC[C@@H]3c4ccc(O)cc4CC[C@H]3[C@@H]1CC[C@@H]2OC(=O)CCC1CCCC1,inactive,
CCC1CO1 (stereo not given),inactive,
CCOC(=O)c1ccc(OCCN2C[C@H](O)[C@@H](O)[C@H](O)[C@H]2CO)cc1,inactive,
O=c1[nH]c2ccc(Cl)cc2o1,inactive,
COC(=O)C1=C(C)NC(C)=C(C(=O)O[C@@H]2CCCN(Cc3ccccc3)C2)[C@@H]1c1cccc([N+](=O)[O-])c1,inactive,
CN1CCCC(n2nc(Cc3ccc(Cl)cc3)c3ccccc3c2=O)CC1 (stereo not given),inactive,
CCCCCCCCCCCCCCN(CCO)CCO,inactive,
c1ccc2c(c1)CCc1ccccc1N2,inactive,
CN1C(C(=O)Nc2ccccn2)=C(O)c2sccc2S1(=O)=O,,-0.263% [at 18.6 µM] (inactive)
CCC=CC#N,inactive,
Cc1ccc(CO)cc1,inactive,
Cc1ccc(OC(=O)c2ccccc2O)cc1,inactive,
CCCCCCCCC(CCCCCC)C(=O)O (stereo not given),inactive,
CC[N+](CC)(CCNC(=O)C(=O)NCC[N+](CC)(CC)Cc1ccccc1Cl)Cc1ccccc1Cl,inactive,

SMILES,outcome,"fluorescence, relative to Rose Bengal"
O=C1C(=O)c2ccccc2C(O)=C1C1CCC(c2ccc(Cl)cc2)CC1 (stereo not given),,-0.463% [at 18.6 µM] (inactive)
O=c1[nH]ncc2ccccc12,inactive,
CCCCOc1ccc(OCCCN2CCOCC2)cc1,,-0.141% [at 18.6 µM] (inactive)
CC1(CN2CCC(n3c(=O)[nH]c4ccccc43)CC2)OCc2ccccc2-n2cccc21 (stereo not given),inactive,
Brc1cc(Br)c(Oc2cc(Br)c(Br)cc2Br)cc1Br,inactive,
C/C=C\C/C=C/CCCCCCCCOC(C)=O,inactive,
Nc1ncnc2c1ncn2[C@H]1CC[C@@H](CO)O1,inactive,
O[C@@H]1CO[C@H]2[C@@H]1OC[C@@H]2O,inactive,
O=C(OC(=O)c1ccccc1)c1ccccc1,inactive,
CN(C)CCN1C(=O)c2ccccc2N(C)c2ccccc21,inactive,
CCOC(=O)C1=C(C)NC(C)=C(C(=O)OC)C1c1cccc(Cl)c1Cl (stereo not given),inactive,
CCCCCC#CC(=O)OC,inactive,
CC(=O)c1ccc([N+](=O)[O-])cc1,inactive,
C=CC(=O)[O-].C=CC(=O)[O-].[Zn+2],inactive,
C=C(C)C(=O)OCCOCCOC(=O)C(=C)C,inactive,
CCOC(=O)/C=C/C(=O)OCC,inactive,
O=C1CCCCCCCCCCOCCCCO1,inactive,
CCCCCCCCCCC(=O)O,inactive,
NC1[C@H]2CN(c3nc4c(cc3F)c(=O)c(C(=O)O)cn4-c3ccc(F)cc3F)C[C@@H]12 (stereo not given in full),inactive,
COc1cc(C(=O)NCCCCCC(=O)O)cc(OC)c1OC,inactive,
